# Screening data from PubChem BioAssay.
# HSF1 activator – increases HSF-1 driven luciferase reporter signal; NIH3T3-HGL HSF-1 luciferase reporter, MG132, 8 h; 100% = twice DMSO control signal; activation, % at 9 µM; 300,000 tested, 1.7% active;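 active = mean replicate activation of at least 50% with a set share of replicates each reaching 50%; inconclusive = only one of those two conditions met; inactive = mean below 50% and too few replicates reaching it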;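 note: 0% = median of the neutral control wells and 100% = twice that signal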
# esBAF inh – SWI/SNF esBAF complex inhibition. reporter increase, % at 12.5 µM. AID 602393. mouse ES cells, Bmi1-luciferase knock-in reporter, 24 h; 100% = twice the neutral-well signal. 350,000 tested, 2% active; in the data active = activation above about 40%; inconclusive = no clear call, values can overlap the other calls;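 note: 0% = median of the plate's neutral control wells and 100% = double that signal; a rise in the Bmi1 reporter signal indicates esBAF inhibition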
# HSF1 inh – HSF1 inhibition | NIH3T3-HGL HSE-luciferase, MG132-induced, luminescence 8 h; stronger effect = lower value | activity change, negative = inhibition, % at 7.5 µM (by protocol) | 300,000 tested, 0.77% active;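 active = more than half of replicate wells show activity change below -50%, luminescence cut by over half; inconclusive = some wells, but at most half, below -50%; inactive = no replicate well below -50%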;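 note: luciferase reports HSF-1 transcriptional activity via heat shock element; 0% = median of DMSO wells and -100% = zero luminescence signal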
# Wnt act – activators of Wnt/beta-catenin signaling. Wnt/beta-catenin reporter cell assay, activator, plate reader. activation, % at 9.35 µM. 300,000 tested, 1.2% active. AID 743398; in the data active = activation above about 30%, passing the limit was not always enough; inconclusive = no clear call, values can overlap the other calls;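 note: 0% = neutral control wells and 100% = positive control wells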
# MITF act – increases MITF-driven TRPM1 promoter luciferase signal. SK-MEL-5 TRPM1-promoter luciferase, 24 h; % of positive control, neutral wells = 0. AID 588334. activation, % at 12.5 µM. 300,000 tested, 0.75% active;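 active = mean activation of at least 80% with every replicate also reaching 80%; inconclusive = mean reaches 80% but some replicate falls short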;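 note: 0% = neutral control wells and 100% = parthenolide positive control wells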
# * hit, by the source's call; ? = inconclusive; / = no result given. Sampled rows, rich in hits. Any-hit rate of the full collection: about 3.8%.
SMILES,HSF1 activator,esBAF inh,HSF1 inh,Wnt act,MITF act
CC(=O)N1CC[C@@H]2[C@H]1c1cc(C#Cc3cccnc3)ccc1N[C@@H]2CO,/,2,/,/,/
O=C(CCNC(=O)c1ccc(Br)cc1)Nc1ccc(S(=O)(=O)N2CCOCC2)cc1,/,-8,/,36*,3
CCCNC(=O)N1C[C@H]2[C@@H](c3ccccc31)[C@H](CO)N2Cc1ccc(F)cc1,/,-4,/,/,/
COc1cc(CC(=O)O)c([N+](=O)[O-])cc1OC,8,/,-3,-2,-12
COc1ccc(C(=O)/C=C2/C(=O)Nc3ccccc32)cc1OC,243*,-4,181,1,2
CCC(CO)Oc1cc(NCc2ccc(O)cc2)c2ncn(C(C)C)c2c1 (configuration not stated),/,-4,/,-1,11
Cc1noc(C)c1C(=O)Nc1nc(-c2cc(F)ccc2F)cs1,/,74*,/,9,30
Cc1cc(/C=C(\C#N)C(=O)NCC2CCCO2)c(C)n1-c1ccc(Cl)cc1 (configuration not stated),23,88*,16,/,?
C[C@@H]1CN([C@H](C)CO)S(=O)(=O)c2ccc(/C=C/c3ccccc3)cc2O[C@H]1CN(C)C(=O)NC1CCCCC1,/,6,/,/,/
COc1ccc(-n2ncc3c(NCCCN4CCOCC4)ncnc32)cc1,-59,-8,-55*,/,42
O=C(NCC[C@H]1CC[C@@H](NC(=O)C2CCC2)[C@@H](CO)O1)c1ccc(F)cc1,/,-4,/,/,/
Cc1cc(C)n2ncc(C(=O)NCc3ccc(Cl)cc3)c2n1,5,-2,5,0,0
C[C@@H](NC(=O)[C@H]1[C@H](CO)[C@H]2Cn3c(ccc(-c4ccccc4F)c3=O)[C@@H]1N2C)c1ccccc1,/,1,/,/,/
Cc1cc(C(=O)CSc2n[nH]c(N)n2)c(C)n1-c1cc(F)ccc1F,29,51*,8,14,36
CCOc1ccc2oc(C(=O)Nc3cc(C)ccn3)c(C)c2c1,32,6,18,42*,?
Cc1noc(C)c1NC(=O)Nc1ccc2c(c1)C(=O)N([C@H](C)CO)C[C@H](C)[C@H](CN(C)S(=O)(=O)c1ccccc1)OCCCC[C@H](C)O2,/,0,/,/,/
Cc1cc(C(=O)Nc2nc3ccc(S(C)(=O)=O)cc3s2)c(C)o1,29,53*,19,13,58
O=[N+]([O-])c1ccc(NCc2ccc(Cl)cc2)nc1,40,/,25,0,/
COc1ccccc1OCC(=O)NC1CCCCCCC1,/,16,/,0,10
CC(=O)NC(c1ccc(C)cc1)c1cc(Cl)c2cccnc2c1O (configuration not stated),-85,-44,-83*,-6,-37
COc1cccc(O)c1CN1CCC(C(=O)Nc2ccc(Oc3cccnc3)cc2)CC1,-8,-12,-6,-4,-14
C[C@H](CO)N1C[C@H](C)[C@H](CN(C)S(=O)(=O)c2cccs2)Oc2ccc(NC(=O)CCN3CCOCC3)cc2C1=O,/,4,/,/,/
C[C@H]1CN([C@@H](C)CO)C(=O)c2cc(-c3cccnc3)cnc2O[C@H]1CN(C)C(=O)c1cccc(F)c1,/,-6,/,/,/
COc1ccccc1C(=O)Nc1ccc2c3c(cccc13)CC2,26,62*,18,/,62
C[C@@H]1CN([C@@H](C)CO)C(=O)c2cc(-c3cccnc3)cnc2O[C@@H]1CN(C)C(=O)Nc1ccc(C(F)(F)F)cc1,/,3,/,/,/
SMILES,HSF1 activator,esBAF inh,HSF1 inh,Wnt act,MITF act
O=[N+]([O-])c1cccc(C2=NC(c3ccccc3)CO2)c1 (configuration not stated),-5,45*,-5,?,27
O=S(=O)(Nc1cc(Sc2cccc3cccnc23)c(O)c2ccccc12)c1ccccc1,204*,/,204,0,/
CN(C)CC(=O)Nc1ccc2c(c1)[C@H]1C[C@@H](CC(=O)NC3CCCCC3)O[C@H](CO)[C@H]1O2,/,-2,/,/,/
O=C(NNc1ncnc2c1cnn2-c1cccc(Cl)c1)c1ccco1,64*,17,24,1,16
O=c1/c(=C/c2ccco2)sc2n1CN(c1ccccc1)CN=2,22,-8,-1,/,32
CCCC(=O)Nc1ccc2c(c1)C(=O)N(C)C[C@@H](OC)[C@H](C)CN(C(=O)c1cnccn1)[C@H](C)CO2,/,-2,/,/,/
CCc1ccccc1NC(=O)COc1ccc2c(=O)c(Oc3cc(C)ccc3C)coc2c1,71*,/,29,0,-3
COCCNC(=O)C[C@@H]1CC[C@@H]2[C@@H](COc3ccc(NC(=O)C4CCOCC4)cc3C(=O)N2C)O1,/,-5,/,/,/
Cc1nc(NC(=O)CSc2ccc(-c3nc4ccccc4[nH]3)cn2)sc1C,28,/,2,/,8
CCOc1cc(/C=C2\CCCc3c2nc2ccccc2c3C(=O)O)ccc1OC,56*,9,18,0,28
CCOc1ccc2ncc(S(=O)(=O)c3ccc(C)cc3)c(N3CCC4(CC3)OCCO4)c2c1,104*,/,41,-3,18
CCN(CC)C(=O)c1cc2sc3ccccc3c2s1,39,80*,42,/,98*
C[C@@H]1CN([C@H](C)CO)C(=O)c2ccccc2-c2ccccc2CO[C@H]1CN(C)C(=O)C1CC1,/,6,/,/,/
O=C(c1ccccc1)N1CC[C@@H]2[C@H]1c1cc(C#Cc3cccnc3)ccc1N[C@@H]2CO,/,-3,/,/,/
C[C@@H]1CN([C@H](C)CO)C(=O)Cc2cc(N(C)C)ccc2O[C@H]1CN(C)CC1CC1,/,-7,/,/,/
COc1ccccc1Oc1coc2cc(OCC(N)=O)ccc2c1=O,-7,-6,-3,0,7
C[C@H]1CN([C@@H](C)CO)C(=O)CCCn2cc(nn2)CO[C@H]1CN(C)Cc1ccc2c(c1)OCCO2,/,-5,/,/,/
CC(C)(C)c1ccc(C(=O)Nc2ccc(Cl)cc2)cc1,34,/,22,15,99*
COc1ccc(C)cc1NC(=O)C/C(C)=N/NC(=O)Cc1cccc2ccccc12,109*,5,68,-4,-1
CCCNC(=O)C[C@@H]1CC[C@H]2[C@@H](COc3ccc(NC(=O)c4cccc(Cl)c4)cc3C(=O)N2C)O1,/,10,/,/,/
O=C(NCC1CCCCC1)[C@H]1[C@H](CO)[C@H]2Cn3c(ccc(C4=CCCC4)c3=O)[C@@H]1N2C(=O)CC1CC1,/,-1,/,/,/
COc1ccc(CN(C)CC(O)COC(c2ccc(OC)cc2)c2ccc(OC)cc2)cc1 (configuration not stated),9,-8,-3,-2,17
COc1ccc(-n2c(=S)[nH]c3cc(C(=O)NC4CCCCC4)ccc3c2=O)c(OC)c1,60*,1,28,-6,-26
COc1ccc2oc(C(=O)OCC(=O)N(C)CC(=O)Nc3ccc(C)cc3)c(C)c2c1,-61,/,-51*,0,-9
